# Test results published in PubChem BioAssay AID686978 (National Center for Advancing Translational Sciences (NCATS), 2013).
# “And” between values parts separate entries of the source, which are not always exact repeats. Equal entries are not always repeated. About 64,000 (15%) of roughly 420,000 compounds were called active. Roughly 27% stayed inconclusive and do not appear here. The entries come from a sample that favours actives as a whole. Values without a mark were called inactive. Calls come from the whole dose curve; as a rule, active = well fitted inhibition curve with a large enough effect; inconclusive = small, poorly fitted or top-dose-only effect; inactive = flat fitted curve, though single readings scatter.
# Test: qHTS for Inhibitors of human tyrosyl-DNA phosphodiesterase 1 (TDP1): qHTS in cells in absence of CPT; note: nearly all actives have a fitted effect of over 55% in size
# Details: DT40 Tdp1-/- hTDP1 cells, no CPT, ATP luminescence, 48 h; series mostly up to 46.2 µM; activity change, negative = growth inhibition: at the top concentration
# In short: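 Compound effects on proliferation are scored in DT40 Tdp1-/-;hTDP1 cells in the absence of CPT. ATP levels (CellTiter-Glo luminescence) are recorded after a ≥48 hr, 37 °C incubation.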
# % is set by controls: 0 for no effect and ±100 for the full control effect; potency is the fitted concentration of half-maximal effect.
Structure (SMILES),"activity change, negative = growth inhibition [%]",Potency
C[C@]12CC[C@H](O)CC1=C([N+](=O)[O-])CC1C2CC[C@@]2(C)C1CC[C@@H]2O (stereo partly drawn),-26.1,–
C=CCn1c(O)c(/C=N/N2CCOCC2)c(=O)[nH]c1=S,3.41,–
O=c1[nH]c(=O)n(CCc2ccc(F)cc2)c(O)c1/C=N/N1CCCCC1,-14.5,–
CCOc1cccc(=NC2CCCCC2)c2c(C)[nH]c(C)c12,–,5.8 µM (active)
CCOC(=O)c1c(C)c(C(=O)N2CCC3(CC2)OCCO3)c(C)n1CC,4.35,–
Clc1cccc(Cl)c1Cl,11.4,–
O=C(CSC1c2ccccc2-c2ccccc21)N/N=C/c1ccccc1,-16.6,–
CNCC[C@H](Oc1ccc(C(F)(F)F)cc1)c1ccccc1,–,8.41 µM (active) and 14.6 µM (active)
COC(=O)C1=C(c2c(C)noc2C)C[C@@H]2CC[C@H]1N2C(=O)NCc1ccc2c(c1)OCO2,-20.5,–
CCC1(C)CC(CCNCc2ccc(N(C)C)cc2)(c2ccc(F)cc2)CCO1 (stereo not drawn),–,16.4 µM (active)
Cn1c(O)c(C=NCCCC(=O)O)c(=O)n(C)c1=O,1.24,–
C=CCSSCC=C,2.53,–
CC(CC(C#N)(c1ccccc1)c1ccccc1)N1CCCCC1 (stereo not drawn),-3.92,–
OC(CNC1CCCCC1)c1ccccc1 (stereo not drawn),–,inactive
COc1c(O)ccc2c1-c1c3c(cc4c1C(C2)N(C)CC4)OCO3 (stereo not drawn),-13,–
Cc1ccc([C@H]2C[C@H](O)[C@@H](n3cc(COC(=O)c4ccccc4)nn3)CN2CC2CCCCC2)cc1,–,20.6 µM (active)
COC12CC[C@@]3(C[C@@H]1C(C)(O)C(C)(C)C)[C@H]1Cc4ccc(O)c5c4[C@@]3(CCN1CC1CC1)[C@H]2O5 (stereo partly drawn),–,24.1 µM (active)
O=[N+]([O-])c1cnc2ccc3ccccc3c2c1,-17.9,–
CCOC(=O)C(O)(c1ccc(N)c(OC)c1)C(F)(F)F (stereo not drawn),-3.69,–
NC(=O)Cn1cc(C(=O)c2ccccc2F)c2ccccc21,–,inactive
CC[N+](CC)(CC)CCCCCCCCCC[N+](CC)(CC)CC,-1.16,–
OC1/C(=C/c2ccc(C(F)(F)F)cc2)N2CCC1CC2 (stereo not drawn),-13,–
COc1cc(OC)cc(C2(C#N)CCN(C)CC2)c1,6.77,–
CC(C)(C)[C@]1(O)C[C@@H]2OC(=O)C[C@@]23C(=O)O[C@@H]2OC(=O)[C@H](O)[C@]213,–,inactive

Structure (SMILES),"activity change, negative = growth inhibition [%]",Potency
CCCCCCN=C(CC)c1c(O)n(CCCC)c(=O)[nH]c1=O,–,25.9 µM (active)
N#Cc1ccc(Cn2cc(C(=O)c3ccco3)c3ccccc32)cc1,–,23.1 µM (active)
CN1CCN(/N=C/c2c[nH]c3ccccc23)CC1,2.07,–
CCCCC(=O)N/N=C/c1c(O)n(CC)c(=S)n(CC)c1=O,–,10.3 µM (active)
O=C(CCC(=O)N1C[C@H]2C[C@@H](C1)c1cccc(=O)n1C2)NCc1ccccc1C(F)(F)F,-0.958,–
O=Cc1cn(Cc2ccc(F)cc2Cl)c2ccccc12,–,18.4 µM (active)
O=C(c1cc(S(=O)(=O)N2CCOCC2)ccc1F)N1CCC2(CC1)OCCO2,-19.4,–
O=C(COC(=O)Cc1ccccc1)Nc1ccc(F)cc1,1.09,–
O=c1[nH]c(=O)n(-c2ccc(F)cc2)c(O)c1C=NCCN1CCCCC1,4.02,–
C/C=C/CC1(CC)C(=O)NC(=S)NC1=O,-15.3,–
Cn1c(O)c(C(=Nc2ccc(F)cc2)c2ccccc2)c(=O)n(C)c1=O,–,9.2 µM (active)
Cc1ccc(C(C)C)c(OCC(=O)N2CCN(CC(=O)N3CCOCC3)CC2)c1,-17.4,–
CN(C)CC1Oc2ccccc2OC1(O)c1ccccc1 (stereo not drawn),–,2.06 µM (active)
COC(=O)[C@@]12C[C@@H](CC(=O)NCc3cccc(C(F)(F)F)c3)C(=O)N(Cc3ccco3)C1=CCC(C)(C)C2,–,13 µM (active)
CCCCC(=O)N/N=C/c1c(O)n(-c2ccccc2)c(=O)[nH]c1=O,-10.2,–
Cc1cccc(OP(=O)(Oc2cccc(C)c2)OC(c2ccccc2)C(F)(F)F)c1 (stereo not drawn),–,16.4 µM (active)
O=C(Nc1ccc(Cl)cc1C(=O)c1ccccc1)c1cc(Cl)cc(Cl)c1,-8.13,–
CC(=O)Cc1ccc(OC(C)C)cc1,-10.7,–
COc1ccc(C)cc1N(CC(=O)N1CCC(C)CC1)S(=O)(=O)c1ccc(C)cc1,–,13 µM (active)
O=C(O)c1cc[c]([Sb](=[O])([OH])[OH])cc1[N+](=O)[O-],1.08,–
O=C1NC(=O)C(Cc2ccccc2)C(=O)N1,5.35,–
COc1ccc(C2Oc3c(I)c(OC)cc(OC)c3CC2O)cc1OC (stereo not drawn),-14.9,–
CCNc1nc2[nH]c(=O)c3c(c2s1)OC(N)=C(C#N)C3c1cccs1 (stereo not drawn),-27.5,–
CCN1C[C@]2(COC)C(O)C[C@H](OC)[C@@]34C5C[C@]6(O)C(OC)C(O)[C@](OC(C)=O)(C5C6OC(=O)c5ccccc5)C(C(OC)C23)C14 (stereo partly drawn),2.58,–
